Here are results for 6 compounds from PubChem BioAssay (NCATS).

The target in test [1] is Lysosomal acid glucosylceramidase (Homo sapiens) (UniProt P04062). The test can be described thus: Glucocerebrosidase-p2 (AID 348; in the data active = potency below about 10 µM; note: potency is the fitted concentration of half-maximal effect). Particulars: purified GBA, blue fluorogenic substrate, 40 min. In outline: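 Compounds titrated from 0.6 nM upwards against 0.2 nM enzyme in pH 5.9 citric acid/KH2PO4, taurocholate, tween-20; blue fluorogenic substrate 80 uM, 40 min room temperature, stopped and read Ex 365/Em 440 for AC50.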
Chain of Lysosomal acid glucosylceramidase (Homo sapiens) (P04062 whole entry, looked up): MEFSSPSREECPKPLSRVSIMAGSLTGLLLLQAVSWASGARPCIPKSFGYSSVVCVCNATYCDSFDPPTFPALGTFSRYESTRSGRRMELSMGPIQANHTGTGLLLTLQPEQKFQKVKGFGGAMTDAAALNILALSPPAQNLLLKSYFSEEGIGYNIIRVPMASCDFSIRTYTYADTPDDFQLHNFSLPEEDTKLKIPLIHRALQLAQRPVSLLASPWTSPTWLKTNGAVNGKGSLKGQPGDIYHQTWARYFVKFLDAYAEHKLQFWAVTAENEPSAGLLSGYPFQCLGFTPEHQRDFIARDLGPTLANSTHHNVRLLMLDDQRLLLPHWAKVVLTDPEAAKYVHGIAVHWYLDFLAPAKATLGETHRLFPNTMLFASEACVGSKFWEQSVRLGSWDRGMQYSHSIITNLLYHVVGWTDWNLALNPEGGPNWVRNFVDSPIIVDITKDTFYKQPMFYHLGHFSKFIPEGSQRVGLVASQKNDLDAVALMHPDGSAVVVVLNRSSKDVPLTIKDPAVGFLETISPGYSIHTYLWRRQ

The nature of test [2]: AP1 Signaling Pathway (AID 357; active = well fitted curve in either direction with a large enough effect, not every such curve was filed as active; note: % is set by controls: 0 for no effect and ±100 for the full control effect). Conditions: ME-180 AP-1-bla reporter, EGF-induced, beta-lactamase ratio, 5 h; at 7.69 µM (top of the series) unless noted. The method in brief: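 ME-180 cells with beta-lactamase reporter under AP-1 response element, stimulated with EC50 EGF; compounds tested in titration series, 5 h at 37 °C. CCF4 substrate added 2.5 h at room temperature; 460/530 nm emission ratio gave %activity and AC50.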

The target of test [3] is Cytochrome P450 1A2 (Homo sapiens) (UniProt P05177). Nature of the test: p450-cyp1a2 (AID 410; calls by dose curve; note: potency is the fitted concentration of half-maximal effect). Particulars: recombinant CYP1A2, luciferin-ME demethylation, luminescence; series mostly up to 57 µM. The method in brief:
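20nM CYP1A2 with 100uM Luciferin-ME (at Km) in 100mM KPO4; compound preincubated 10 min, NADPH regeneration added, 60 min at room temperature. Luciferin quantified by luminescence after detection reagent; normalized to 57 uM furafylline.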

The nature of test [4]: NFAT Signaling Pathway (AID 444; active = well fitted curve in either direction with a large enough effect, not every such curve was filed as active;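 note: carbachol stimulus at about its EC50 of 1 µM final; % is set by controls: 0 for no effect and ±100 for the full control effect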). Particulars: Jurkat NFAT-bla M1, carbachol, beta-lactamase ratio, 5 h; at 7.69 µM (top of the series) unless noted. In outline:
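Jurkat cells with NFAT-driven β-lactamase reporter and co-expressed M1 receptor, stimulated with carbachol (final 1 uM, ~EC50), compound titration, 5 h at 37 °C. CCF4 loaded 1 h at RT; 460/530 nm ratio gave %activity and AC50.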

Test [5] in a line: Stat Signaling Pathway (AID 446; active = well fitted curve in either direction with a large enough effect, not every such curve was filed as active;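 note: ME-180 cervical cancer cells given 40 pM IL-6 alongside compound; SIE-controlled beta-lactamase reporter measured as 460/530 nm FRET emission ratio; % is set by controls: 0 for no effect and ±100 for the full control effect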). Particulars: ME-180 (cervical carcinoma) SIE beta-lactamase reporter, IL-6 stimulated, 5 h; at 7.69 µM (top of the series) unless noted. In outline:
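IL-6/STAT signaling read in ME-180 cells via an SIE beta-lactamase reporter. Stimulus was 40 pM IL-6 (its AC50) for 5 hrs, so both activation and inhibition register.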

Test [6] addresses Glucocorticoid receptor (Homo sapiens) (UniProt P04150). Nature of the test: GR-GFP Redistribution (AID 450;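 active = compounds whose dose series gives a full or clear partial fitted curve of increased nuclear translocation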; note: potency is the fitted concentration of half-maximal effect). Particulars: U2OS GR-GFP nuclear translocation, laser cytometry, 2 h.
Test [7] shares this target. Nature of the test: GR-EFC Redistribution (AID 451; calls by dose curve; note: potency is the fitted concentration of half-maximal effect). Conditions: CHO-K1 GR-EFC translocation, beta-gal luminescence, 2 h. The method in brief: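 CHO-K1 cells expressing nuclear EA and GR-ED fragments of b-gal; compounds titrated up to 46 uM final, 2 h at 37 C. GR nuclear translocation read as complemented b-gal luminescence after 1 h RT detection.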
The target in test [8] is Mitogen-activated protein kinase 10 (Mus musculus) (UniProt Q61831). The test can be described thus: JNK3 AlphaScreen Assay (AID 530; active = well fitted curve in either direction with a large enough effect, not every such curve was filed as active;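 note: kinase came from lysate of stimulated human HepG2 cells; signal reports phosphorylation of biotinylated GST-cJun 1-79 at Ser73 with 10 µM ATP; % is set by controls: 0 for no effect and ±100 for the full control effect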). Conditions: JNK3 lysate, c-Jun phosphorylation; series mostly up to 57.1 µM. In outline:
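Pre-activated (IL-1β/TNFα) JNK3 in HepG2 lysates phosphorylates biotin-GST-cJun(1-79), 10 uM ATP; anti-phospho-cJun(Ser73) AlphaScreen read at room temperature, pH 7.6 Tris buffer. Compounds pre-incubated 15 min as titrations.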

Test [9] addresses 3',5'-cyclic-AMP phosphodiesterase 4B (Homo sapiens) (UniProt Q07343). The test can be described thus: qHTS Assay for Inhibitors of PDE-IV (AID 607; active = well fitted activation curve with a large enough effect in the main read-out, with a control signal flat, not every such curve was filed as active; note: potency is the fitted concentration of half-maximal effect). Conditions: HEK293 ACTOne CNG channel cells, membrane potential fluorescence; series mostly up to 22.9 µM. The method in brief: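 Live HEK293 cells with a modified cyclic nucleotide-gated (CNG) channel report intracellular cAMP via membrane-potential dye fluorescence (ex 535/em 590 nm). Endogenous PDE-IV was targeted. Compounds were tested at up to 22.9 uM final; RO 20-1724 100 uM served as control.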
(In general: In qHTS, concentration-response curves come from the screen itself.)

Test [10] addresses Cytochrome P450 2C9 (Homo sapiens) (UniProt P11712). Nature of the test: qHTS Assay for Inhibitors and Substrates of Cytochrome P450 2C9 (AID 883). Note: % is set by controls: 0 for no effect and ±100 for the full control effect; nearly all actives have a fitted effect of over 60% in size. Particulars: recombinant CYP2C9, luciferin-H luminescence, 60 min; series mostly up to 57.1 µM. In outline:
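Human CYP2C9 (10nM) with Luciferin-H at 100uM (its KM) in 25mM KPO4; compound preincubated 10 min at 37C, then NADPH regeneration for 60 min at 37C. Luciferin read by luminescence after detection reagent; normalized to 57uM sulphaphenazole as full inhibition.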

Test [11] has as its target Cytochrome P450 3A4 (Homo sapiens) (UniProt P08684). The test can be described thus: qHTS Assay for Inhibitors and Substrates of Cytochrome P450 3A4 (AID 884). Note: potency is the fitted concentration of half-maximal effect; nearly all actives have a fitted effect of over 50% in size. Particulars: recombinant CYP3A4, Luciferin-PPXE luminescence; series mostly up to 57.1 µM. In outline: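 20 nM human CYP3A4 with 25 uM Luciferin-PPXE (at KM) in 200 mM KPO4, preincubated 10 min with compound; NADPH regeneration started a 60 min RT reaction. Luciferin detected by luminescence, normalized to 57 uM ketoconazole as full inhibition.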

For test [12] the target is unchanged. Nature of the test: qHTS Assay for Activators of Cytochrome P450 3A4 (AID 885). Note: nearly all actives have a fitted effect of over 65% in size. Conditions: recombinant CYP3A4, Luciferin-PPXE luminescence, 60 min; series mostly up to 57.1 µM. The method in brief: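 Quantitative HTS format: compounds preincubated with 20nM human CYP3A4 and Luciferin-PPXE substrate at KM, reaction started by NADPH regeneration, stopped after 60 min, luciferase luminescence read 20 min later.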

Test [13] deals with Dual specificity protein kinase CLK4 (Homo sapiens) (UniProt Q9HAZ1). Nature of the test: qHTS Assay for Inhibitors of CDC-like Kinase 4 (ADP-FP Assay) (AID 1795).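 Note: recombinant human CLK4 phosphorylating RS repeat peptide at 1 µM ATP; % is set by controls: 0 for no effect and ±100 for the full control effect; nearly all actives have a fitted effect of over 60% in size.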 Conditions: Transcreener ADP fluorescence polarization; series mostly up to 50 µM. In outline: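 Inhibition of ADP formation by 6.25 nM Clk4 is measured using 1 uM ATP and 100 uM RS repeat peptide over one hour. Produced ADP displaces a fluorescent tracer from antibody, lowering polarization.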
Chain of Dual specificity protein kinase CLK4 (Homo sapiens) (Q9HAZ1 whole entry, looked up): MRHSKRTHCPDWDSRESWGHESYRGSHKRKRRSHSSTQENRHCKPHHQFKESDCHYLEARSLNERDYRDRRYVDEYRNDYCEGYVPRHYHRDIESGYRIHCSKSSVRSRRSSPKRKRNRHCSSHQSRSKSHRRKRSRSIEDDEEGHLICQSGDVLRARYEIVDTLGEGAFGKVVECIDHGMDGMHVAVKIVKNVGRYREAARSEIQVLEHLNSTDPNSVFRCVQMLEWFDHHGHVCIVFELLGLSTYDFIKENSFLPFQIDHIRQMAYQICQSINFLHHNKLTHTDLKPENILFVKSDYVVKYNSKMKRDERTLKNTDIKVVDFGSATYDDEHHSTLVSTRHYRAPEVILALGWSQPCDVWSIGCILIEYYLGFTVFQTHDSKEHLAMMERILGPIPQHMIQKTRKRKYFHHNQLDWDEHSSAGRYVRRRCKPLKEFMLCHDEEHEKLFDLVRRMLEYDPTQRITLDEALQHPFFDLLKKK

Test [14] addresses Ubiquitin carboxyl-terminal hydrolase 1 (Homo sapiens) (UniProt O94782). The test can be described thus: Inhibitors of USP1/UAF1: Pilot qHTS (AID 504865).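 Note: rhodamine fluorescence freed from ubiquitin-rhodamine substrate followed over time; top concentration of the series differs between compounds; % is set by controls: 0 for no effect and ±100 for the full control effect; nearly all actives have a fitted effect of over 35% in size.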 Particulars: purified USP1/UAF1, Ub-rhodamine cleavage fluorescence; series mostly up to 54.9 µM. In outline:
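Kinetic fluorescence assay: 1nM USP1/UAF1, 15 min compound preincubation, then 150nM Ub-Rho; 480/540 nm.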

Test [15] is described as follows: Primary qHTS for small molecule stabilizers of the endoplasmic reticulum resident proteome: Secreted ER Calcium Modulated Protein (SERCaMP) assay (AID 1508630). Note: % is set by controls: 0 for no effect and ±100 for the full control effect. Particulars: SH-SY5Y GLuc-SERCaMP (Gaussia luciferase released on ER calcium loss) secretion, thapsigargin, luminescence; series mostly up to 38.4 µM. In outline:
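GLuc-SERCaMP-expressing SH-SY5Y cells, pretreated 16 h with compound, are challenged with thapsigargin to empty ER calcium stores; after 4 h, coelenterazine is added directly to the medium and luminescence is imaged.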

The target in test [16] is Cytochrome P450 2C19 (Homo sapiens) (UniProt P33261). The test can be described thus: qHTS Assay for Inhibitors and Substrates of Cytochrome P450 2C19 (AID 899). Note: potency is the fitted concentration of half-maximal effect; nearly all actives have a fitted effect of over 60% in size. Conditions: recombinant CYP2C19, luciferin-H EGE luminescence; series mostly up to 57.1 µM. In outline: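 5 nM human CYP2C19 with 10uM Luciferin-H EGE (at KM) in 50mM KPO4, compound preincubated 10 min at 37C, then NADPH regeneration for 60 min at 37C. Luciferin read by luminescence after detection reagent; normalized to 57uM ketoconazole as full inhibition.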

A number with no mark means an inactive call. Inconclusive results are not listed. Activity calls are given as the source filed them. Unless noted, calls come from the whole dose curve; as a rule, active = well fitted curve in the direction sought with a large enough effect; inconclusive = small, poorly fitted or top-dose-only effect, or another doubt; inactive = no such curve, though single readings can be large; an effect the other way counts as inactive or inconclusive.

Chain of Cytochrome P450 3A4 (Homo sapiens) (P08684 whole entry, looked up): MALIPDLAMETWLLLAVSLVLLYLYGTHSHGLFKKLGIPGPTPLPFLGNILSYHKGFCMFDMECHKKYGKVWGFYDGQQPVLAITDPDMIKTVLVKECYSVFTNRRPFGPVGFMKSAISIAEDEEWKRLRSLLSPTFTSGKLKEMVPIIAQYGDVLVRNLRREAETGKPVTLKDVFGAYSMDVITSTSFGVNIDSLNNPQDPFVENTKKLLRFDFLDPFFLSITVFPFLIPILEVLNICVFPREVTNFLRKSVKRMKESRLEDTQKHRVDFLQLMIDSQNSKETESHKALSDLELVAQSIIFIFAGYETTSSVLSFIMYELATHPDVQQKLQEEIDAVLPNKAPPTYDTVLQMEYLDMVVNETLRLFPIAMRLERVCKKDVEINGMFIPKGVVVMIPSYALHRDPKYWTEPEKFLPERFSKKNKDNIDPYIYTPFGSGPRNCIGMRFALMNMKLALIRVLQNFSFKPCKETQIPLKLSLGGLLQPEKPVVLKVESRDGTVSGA
Chain of Ubiquitin carboxyl-terminal hydrolase 1 (Homo sapiens) (O94782 whole entry, looked up): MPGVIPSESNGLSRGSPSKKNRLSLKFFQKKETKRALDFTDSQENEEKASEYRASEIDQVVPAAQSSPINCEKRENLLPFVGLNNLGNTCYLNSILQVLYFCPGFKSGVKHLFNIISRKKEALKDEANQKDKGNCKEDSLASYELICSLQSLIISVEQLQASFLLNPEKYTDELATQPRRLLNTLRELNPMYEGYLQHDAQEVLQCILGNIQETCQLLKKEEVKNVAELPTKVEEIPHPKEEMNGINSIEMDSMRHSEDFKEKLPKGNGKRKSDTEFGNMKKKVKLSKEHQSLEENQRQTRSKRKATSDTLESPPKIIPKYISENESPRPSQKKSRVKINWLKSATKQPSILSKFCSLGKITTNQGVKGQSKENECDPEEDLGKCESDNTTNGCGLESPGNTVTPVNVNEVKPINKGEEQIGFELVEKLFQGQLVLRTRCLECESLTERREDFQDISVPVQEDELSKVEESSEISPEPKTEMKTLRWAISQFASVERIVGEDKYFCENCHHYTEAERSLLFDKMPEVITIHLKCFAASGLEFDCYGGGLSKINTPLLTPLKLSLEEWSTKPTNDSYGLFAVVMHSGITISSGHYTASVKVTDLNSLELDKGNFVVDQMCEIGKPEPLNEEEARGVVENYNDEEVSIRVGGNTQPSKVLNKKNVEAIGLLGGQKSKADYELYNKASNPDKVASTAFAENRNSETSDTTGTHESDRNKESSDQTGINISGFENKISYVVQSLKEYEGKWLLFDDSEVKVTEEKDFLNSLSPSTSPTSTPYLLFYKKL
Chain of Cytochrome P450 1A2 (Homo sapiens) (P05177 whole entry, looked up): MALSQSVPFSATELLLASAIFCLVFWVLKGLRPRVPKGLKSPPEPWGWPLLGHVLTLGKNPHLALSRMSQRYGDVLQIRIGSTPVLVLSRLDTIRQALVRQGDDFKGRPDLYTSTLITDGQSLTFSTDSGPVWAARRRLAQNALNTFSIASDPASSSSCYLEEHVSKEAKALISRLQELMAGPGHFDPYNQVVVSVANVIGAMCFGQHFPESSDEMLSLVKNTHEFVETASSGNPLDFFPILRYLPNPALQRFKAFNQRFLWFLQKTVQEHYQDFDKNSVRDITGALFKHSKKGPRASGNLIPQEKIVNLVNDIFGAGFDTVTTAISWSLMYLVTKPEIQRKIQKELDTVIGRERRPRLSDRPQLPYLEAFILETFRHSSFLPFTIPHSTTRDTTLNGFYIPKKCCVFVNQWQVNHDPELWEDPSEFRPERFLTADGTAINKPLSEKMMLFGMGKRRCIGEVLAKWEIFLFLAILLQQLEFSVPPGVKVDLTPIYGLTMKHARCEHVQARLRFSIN
Chain of Glucocorticoid receptor (Homo sapiens) (P04150 whole entry, looked up, the tested form may be a part): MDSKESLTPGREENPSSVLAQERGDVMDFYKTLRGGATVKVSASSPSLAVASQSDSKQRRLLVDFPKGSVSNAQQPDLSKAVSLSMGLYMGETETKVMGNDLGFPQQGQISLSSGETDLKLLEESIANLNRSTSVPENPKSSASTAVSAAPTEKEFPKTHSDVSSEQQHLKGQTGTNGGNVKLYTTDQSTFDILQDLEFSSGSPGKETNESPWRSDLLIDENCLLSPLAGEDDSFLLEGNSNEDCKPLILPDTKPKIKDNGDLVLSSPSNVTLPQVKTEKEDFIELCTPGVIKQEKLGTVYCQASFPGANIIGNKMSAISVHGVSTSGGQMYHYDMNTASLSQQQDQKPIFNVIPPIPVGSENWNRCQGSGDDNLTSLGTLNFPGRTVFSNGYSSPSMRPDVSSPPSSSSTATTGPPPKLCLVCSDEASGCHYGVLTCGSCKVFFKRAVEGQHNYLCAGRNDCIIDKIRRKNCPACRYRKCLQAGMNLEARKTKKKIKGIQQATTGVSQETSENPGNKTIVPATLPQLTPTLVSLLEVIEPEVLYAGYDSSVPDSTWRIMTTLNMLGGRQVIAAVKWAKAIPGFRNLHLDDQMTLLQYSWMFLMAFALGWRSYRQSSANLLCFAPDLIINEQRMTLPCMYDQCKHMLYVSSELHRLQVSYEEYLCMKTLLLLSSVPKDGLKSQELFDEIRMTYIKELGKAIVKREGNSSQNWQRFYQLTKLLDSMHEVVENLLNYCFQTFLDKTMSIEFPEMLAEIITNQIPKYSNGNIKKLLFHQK
Chain of 3',5'-cyclic-AMP phosphodiesterase 4B (Homo sapiens) (Q07343 whole entry, looked up): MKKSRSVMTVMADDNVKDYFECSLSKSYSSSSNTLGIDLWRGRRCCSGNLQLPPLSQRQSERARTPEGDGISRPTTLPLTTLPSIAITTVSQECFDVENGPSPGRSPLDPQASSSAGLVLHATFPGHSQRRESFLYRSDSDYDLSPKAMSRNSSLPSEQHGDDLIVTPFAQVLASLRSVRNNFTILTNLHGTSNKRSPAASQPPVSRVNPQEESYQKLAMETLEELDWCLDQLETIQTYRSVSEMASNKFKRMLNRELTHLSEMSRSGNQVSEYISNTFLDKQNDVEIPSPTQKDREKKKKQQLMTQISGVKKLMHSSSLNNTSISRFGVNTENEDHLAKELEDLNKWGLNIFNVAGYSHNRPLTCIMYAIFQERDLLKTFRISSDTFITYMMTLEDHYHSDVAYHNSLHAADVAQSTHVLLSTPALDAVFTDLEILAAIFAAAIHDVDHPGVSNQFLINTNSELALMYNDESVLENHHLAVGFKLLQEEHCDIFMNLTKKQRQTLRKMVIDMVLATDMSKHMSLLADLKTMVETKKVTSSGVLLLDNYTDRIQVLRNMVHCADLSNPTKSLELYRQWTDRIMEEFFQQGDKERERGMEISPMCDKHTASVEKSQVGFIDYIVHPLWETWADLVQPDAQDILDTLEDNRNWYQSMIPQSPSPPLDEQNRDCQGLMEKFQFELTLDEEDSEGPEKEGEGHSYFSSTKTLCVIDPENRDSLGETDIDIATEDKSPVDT
Chain of Cytochrome P450 2C9 (Homo sapiens) (P11712 whole entry, looked up): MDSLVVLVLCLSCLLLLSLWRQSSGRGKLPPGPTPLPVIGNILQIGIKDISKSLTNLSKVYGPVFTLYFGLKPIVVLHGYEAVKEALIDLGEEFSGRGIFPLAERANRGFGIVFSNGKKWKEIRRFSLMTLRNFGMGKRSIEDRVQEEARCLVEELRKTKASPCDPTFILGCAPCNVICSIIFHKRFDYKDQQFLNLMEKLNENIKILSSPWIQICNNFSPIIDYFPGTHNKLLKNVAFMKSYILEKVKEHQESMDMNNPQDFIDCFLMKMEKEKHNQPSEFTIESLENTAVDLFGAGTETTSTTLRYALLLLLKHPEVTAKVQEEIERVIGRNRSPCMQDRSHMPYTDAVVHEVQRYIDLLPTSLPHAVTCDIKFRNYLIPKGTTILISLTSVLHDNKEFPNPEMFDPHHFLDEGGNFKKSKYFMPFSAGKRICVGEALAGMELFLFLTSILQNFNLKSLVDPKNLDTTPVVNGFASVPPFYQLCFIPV

`COc1ccc(CNc2ccnc(-c3cccc(NS(C)(=O)=O)c3)n2)c(OC)c1`: the Potency in test [1] was above 11.4 µM; in test [3], 15.8 µM (active); in test [6] it was above 46 µM; in test [7], above 46 µM; in test [9], 2 µM (active); in test [11], 3.98 µM (active). Also, the activity change, negative = inhibition in test [2] was -18.2%; in [4] it was 8.15%; in test [10], 20.5% [at 2.29 µM]. Further, the activity, negative = inhibition in [5] was -1.05%. In addition, the Potency result in test [8], in test [12], in [13] and in test [14] was “inactive” throughout. The outcome in [15] was inactive.
`CC(=O)NCCNc1nc(-c2c(C)noc2C)nc2ccccc12`: the Potency in test [1] is above 11.4 µM; in test [3], 1.58 µM (active); in [6], above 46 µM; in [7] it was above 46 µM. The activity change, negative = inhibition in test [2] was 5.25%; in test [4], 6.76%. In test [5], the activity, negative = inhibition is 1.96%. Further, the Potency result in test [8], in [9], in [12], in test [13] and in [14] was “inactive” in each case. For the same compound, the result in test [15] was inactive.
With `CNc1cc(-c2ccccc2C)ncn1`, the Potency in test [1] was above 11.4 µM; in test [3], 10 µM (active); in [6] it was above 46 µM; in test [7], above 46 µM. Also, the figures for the activity change, negative = inhibition in test [2] and in test [4] were 2.36% and 2.04%, respectively. Further, the activity, negative = inhibition in test [5] is 13.3%. Moreover, the Potency result in [8], in [9], in [13] and in [14] was “inactive” each time. Moreover, the result in test [15] was inactive.
`COc1cccc(-c2cncnc2NCc2cccnc2)c1`: the Potency in test [1] is above 11.4 µM; in [3], 0.794 µM (active); in [6], above 46 µM; in test [7], above 46 µM; in test [11] it was 1.26 µM (active); in test [16], 0.316 µM (active). Further, the figures for the activity change, negative = inhibition in test [2] and in test [4] were -6.26% and -6.72%, respectively. For the same compound, the activity, negative = inhibition in test [5] was 3.03%. Moreover, the Potency result in test [8], in test [9], in test [12], in [13] and in test [14] was “inactive” in each case. Besides, in test [15], the result was inactive.
Regarding `CC(=O)NCCNc1ccnc(-c2ccccc2C)n1`, the Potency in test [1] is above 11.4 µM; in test [3] it was 3.98 µM (active); in test [6] it was above 46 µM; in test [7] it was above 46 µM. The activity change, negative = inhibition in [2] is 12.2%; in [4], 6.08%. Besides, in test [5], the activity, negative = inhibition was 8.94%. The Potency entry in test [8], in test [9], in [12], in test [13] and in test [14] was “inactive” in each case. The outcome in test [15] was inactive.
Turning to `COCCNc1nc(-c2c(C)noc2C)nc2ccccc12`, the Potency was above 11.4 µM in [1], 0.126 µM (active) in test [3], above 46 µM in test [6] and above 46 µM in test [7]. Also, the activity change, negative = inhibition in test [2] is 1.66%; in test [4] it was 22.9%. Further, the activity, negative = inhibition in [5] is 17.6%. The Potency result in [8], in [9], in test [12], in test [13] and in test [14] was “inactive” in each case. In test [15], the outcome was inactive.
